D2 ag-1 = Beta-Arrestin HTS for Positive Allosteric Modulators of the Human D2 Dopamine Receptor: Agonists; AID 624465, 2012; DiscoveRx PathHunter D2 beta-arrestin, luminescence, 90 min; 100% = 57 uM dopamine signal; D(2) dopamine receptor (Homo sapiens), P14416; hit rate 0.084% among 360,000; activation, % (no concentration beside the values); in the data active means activation above about 40%; inconclusive means between about 15% and that limit
Target sequence (P14416 whole entry, looked up): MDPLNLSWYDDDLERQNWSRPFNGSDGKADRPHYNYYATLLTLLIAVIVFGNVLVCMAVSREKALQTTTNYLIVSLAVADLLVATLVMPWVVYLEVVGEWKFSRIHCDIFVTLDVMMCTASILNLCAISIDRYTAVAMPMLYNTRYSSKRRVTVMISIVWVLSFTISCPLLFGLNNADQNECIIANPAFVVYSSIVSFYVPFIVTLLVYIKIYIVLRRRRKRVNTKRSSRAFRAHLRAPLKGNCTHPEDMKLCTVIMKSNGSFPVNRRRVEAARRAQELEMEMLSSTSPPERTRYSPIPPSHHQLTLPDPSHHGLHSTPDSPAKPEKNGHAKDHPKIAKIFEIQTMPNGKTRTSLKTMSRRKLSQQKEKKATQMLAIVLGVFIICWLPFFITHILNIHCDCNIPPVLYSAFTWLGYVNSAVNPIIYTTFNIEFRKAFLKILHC
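Agonist mode: compounds alone added to overnight-plated D2 PathHunter cells for 90 min at 37 C, with 57 uM final dopamine (EC100) defining full response. Beta-arrestin recruitment detected by chemiluminescent reagent, read after 1 h at ambient temperature.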
D2 PAM-1 = HTS Assay for Positive Allosteric Modulators of the Human D2 Dopamine Receptor: Primary Screen for Potentiators. hit rate 0.34% among 340,000. potentiation, % at 10 µM. HEK293 T-REx D2, calcium flux, EC20 dopamine potentiation. AID 485347, 2010;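 active means potentiation over 3 SD above the plate norm, cut at about 30% in these data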
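Potentiation of an EC20 dopamine calcium response measured kinetically over 180 s, after a preceding 180 s compound-only read flagging agonists. Cells: inducible Hek293 Trex D2 line, 4000/well, cultured overnight at 30 C before dye loading.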
D2 PAM-2 = Beta-Arrestin HTS for Positive Allosteric Modulators of the Human D2 Dopamine Receptor: Potentiators; hit rate 0.23% among 360,000; AID 624464, 2012; potentiation, % (no concentration beside the values); DiscoveRx D2 beta-arrestin cells, luminescence, 90 min; 100% = 57 uM dopamine signal; D(2) dopamine receptor (Homo sapiens), P14416; in the data active means potentiation above about 50%; inconclusive means mostly about 30% to 49%
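PathHunter D2 cells, attached overnight at 37 deg C, received compound in DMSO plus dopamine at EC20 (50 nM final) for 90 min at 37 deg C. Beta-arrestin recruitment was read as luminescence after 1 h with detection reagent at ambient temperature.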
D2 antagonist = HTS Assay for Allosteric Antagonists of the Human D2 Dopamine Receptor: Primary Screen for Antagonists; D(2) dopamine receptor (Homo sapiens), P14416; HEK293 TREx D2 cells, calcium flux, dopamine EC80; inhibition, % at 10 µM; hit rate 2% among 340,000; in the data active means inhibition above about 30%; inactive means below that, where a call was filed
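Cells plated overnight at 30 C with tetracycline; no-wash calcium dye, 30–90 min RT; 10 s baseline; compound pinned; 180 s read; EC80 dopamine added; another 180 s read.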
D2 ag-2 = HTS Assay for Allosteric Agonists of the Human D2 Dopamine Receptor: Primary Screen for Agonists | HEK293 T-REx D2 cells, calcium flux agonist mode | AID 485358, 2010 | activation, % at 2 µM | hit rate 0.53% among 340,000 | D(2) dopamine receptor (Homo sapiens), P14416;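 active means activation over 3 SD above normal in the single-dose calcium agonist read, cut at about 30% in these data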
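HEK293 Trex D2 cells, tetracycline-induced, o/n 30 C 5% CO2; no-wash Ca dye, RT 30–90 min; 10-cycle baseline, 23 nl cpd added, kinetic Ca read 180 s; agonist hits = positive Ca response.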
Hits are given with their value; - = inactive; ? = inconclusive; . = no result given. An excerpt weighted towards active compounds, which were near 2.4% of everything screened.

SMILES	D2 ag-1	D2 PAM-1	D2 PAM-2	D2 antagonist	D2 ag-2
Cn1c(SCC(=O)NCCNC(=O)CSc2nnc(C(F)(F)F)n2C)nnc1C(F)(F)F	-	-	-	32.6	-
C/C=C(\C)CN1CCN(c2cccc(C)c2C)CC1	-	-	-	85	-
Cn1c(CN2CCN(c3ccccc3NS(C)(=O)=O)CC2)nc2ccccc21	-	-	-	32.5	-
N/C(COc1ccc(Cl)cc1Cl)=N\O	-	32	-	-	-
CCOC(=O)c1ccc2c(c1)N(CC(=O)Nc1ccc(CC)cc1)C(=O)c1ccccc1S2	.	-	.	.	-
COc1ccccc1N1CCN(C2CCN(C(=O)c3cc(OC)c(OC)c(OC)c3)CC2)CC1	-	-	-	-	-
Cc1cc(NC(=O)CSCC(=O)Nc2cc(C(F)(F)F)ccc2N2CCCC2)no1	-	-	-	-	-
OCCN(Cc1ccccc1)CC1CC2C=CC1C2 (stereo not drawn)	-	-	-	37	-
Cc1ccc(NC(=O)C2CCN(c3nn4c(=O)cc(C)nc4s3)CC2)cc1	.	-	.	.	-
CC(C)N=c1scc(-c2ccco2)n1/N=C/c1ccc(O)c(O)c1	-	-	-	-	-
CCSc1nnc2ccc(-c3ccc(C)cc3)nn12	-	-	-	-	-
Cc1ccc(N2CCN(C(=O)c3nn(C)c4c3CSc3ccccc3-4)CC2C)cc1 (stereo not drawn)	.	-	.	.	-
CCOC(=O)C1=C(O)C(=O)N(c2ccc(S(N)(=O)=O)cc2)C1c1cccc([N+](=O)[O-])c1 (stereo not drawn)	-	-	-	-	-
CCn1nc(CC(=O)Nc2ccc(-n3cnnn3)c(OC)c2)c2ccccc2c1=O	-	-	-	35	-
CCn1c(C)c(C)c2cc(C(=O)NCCc3cc(OC)c(OC)c(OC)c3)ccc21	.	-	.	.	-
Cc1ccc(Cn2nnc3c(=O)[nH]c(C4CCCN(S(=O)(=O)c5ccc(F)cc5)C4)nc32)cc1 (stereo not drawn)	-	.	-	-	-
O=C(N/N=C/c1cn(-c2ccccc2)nc1-c1cc2ccccc2o1)c1c[nH]c2ccccc12	-	-	-	34	-
CC(=O)N1C(C)(C)CC(=NOC(=O)c2ccccc2)CC1(C)C	-	-	-	-	-
O=C1C(=NO)CCc2ccccc21	?	.	80	.	.
O=C(O)COc1ccccc1/C=N/NC(=O)C(O)c1ccccc1 (stereo not drawn)	-	-	-	-	-
O=C(N/C(=C/c1ccc(Br)cc1)C(=O)N1CCOCC1)c1ccc(Br)o1	-	86	-	-	-
O=C(O)c1ccc2c(c1)NC(=O)C(N1CCCC1)S2 (stereo not drawn)	-	-	-	-	-
COc1ccc(C(=O)CCN2CCN(c3ccc(OC)cc3)CC2)cc1	-	-	-	31	-
O=C1CC(C(=O)Nc2ccc(F)c(Cl)c2)N=C(N2CCCCC2)N1 (stereo not drawn)	-	-	-	30.3	-
CC(C)C(NC(=O)c1ccco1)C(=O)NCC(c1ccco1)N(C)C (stereo not drawn)	-	33	-	-	-
SMILES	D2 ag-1	D2 PAM-1	D2 PAM-2	D2 antagonist	D2 ag-2
CC1(C)CC(=O)c2sc(NS(=O)(=O)c3ccccc3)nc2C1	-	-	-	-	-
c1csc(CNc2ncnc3sccc23)c1	-	.	-	.	.
CN1CCN(C(c2ccc(F)cc2)c2nnnn2Cc2cccs2)CC1 (stereo not drawn)	-	.	-	.	.
CCCCn1c(N)c(N(CC)C(=O)c2cc(CC)c(C)s2)c(=O)[nH]c1=O	-	-	-	-	-
NNC(=O)c1ccc(COCC(F)(F)F)cc1	-	-	-	53	-
COc1cccc(NC(=O)CSc2nnc3[nH]c(=O)cc(-c4ccccc4)n23)c1	.	-	.	.	-
CCN(CCCc1ccccc1)CCCc1ccccc1	-	-	-	83	-
Cn1c(Cl)c(/C=N/OC(=O)c2ccc(Cl)cc2)c2ccccc21	-	-	-	56	-
CC(C)Cc1nc(N2CCC(C(N)=O)CC2)c2nnn(Cc3ccccc3)c2n1	-	.	-	.	.
